Our source for the IC50 values is PubChem BioAssay AID652145 (The Scripps Research Institute Molecular Screening Center, 2013).

One may read the IC50 as the concentration needed to halve the response being measured.

The other results are listed elsewhere or left out. Values without a mark were called inactive. Active and inactive are the calls of the source. The rule behind the calls is not given here.

This test can be described thus: potency against coupled GDH and TPI enzymes – biochemical, fluorescence, IC50, artefact control for M. tuberculosis FBA inhibitor project, dose response (AID 652145). The note with it: GDH-TPI coupled enzyme assay, artifact counterscreen.
Regarding `O=C(NCc1cccc(Cl)c1)C1=CC=CN2CCS(=O)(=O)N=C12`, the IC50 was 4.94 µM (active). With `O=C1C(=O)N(c2ccccc2)C(c2ccccc2)C1c1ccccc1` (centres undefined), the IC50 is over 10 µM. In the case of `COc1ccc2oc(=O)c(C(=O)NCc3ccccn3)cc2c1`, the IC50 was 1.9 µM (active). Take `CC(=O)N1C(=O)/C(=C2\SC(=S)N(NC(=O)c3ccc(O)cc3)C2=O)c2ccccc21`: the IC50 is over 10 µM.

With `N#Cc1c(N2CCCCC2)nc(N)c2c(N)nc(SCC(=O)O)cc12`, the IC50 is over 10 µM. Next, `CC(=O)N1CCN(C(=O)c2cc(-c3ccc(Cl)s3)nc3ccccc23)CC1`: 2.27 µM (active); `CCOc1c2ccc(C(=O)NC3CCCc4ccccc43)cc2nn1CC` (centres undefined): 1.79 µM (active). `Cn1cccc1-c1nc2ccccc2n1C`: the IC50 is 5.56 µM (active). Consider `CCCNC(=O)c1c(N)n(-c2ccc(S(N)(=O)=O)cc2)c2nc3ccccc3nc12`, for which the IC50 was 2.08 µM (active).
